Laboratory results reported in PubChem BioAssay AID376 (PDSP, 2006).
Hit rate of the full screen: of about 2,000 compounds, about 250 (12%) were called active. No stated cut-off is given here; in the data, active means hERG blockade below about -20% or above about 20%; inactive means in between. For the sample, actives were picked, then their nearest neighbours and some compounds at random.

molecular target: Voltage-gated inwardly rectifying potassium channel KCNH2 (Homo sapiens) (UniProt Q12809); experiment: KCNH2 potassium channel function modulators, cell-based (AID 376); conditions: hERG-expressing cells, channel activity single-concentration screen; concentration not given here;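 further: 0% = buffer alone and 100% = reference blocker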
Sequence (Q12809 whole entry, looked up): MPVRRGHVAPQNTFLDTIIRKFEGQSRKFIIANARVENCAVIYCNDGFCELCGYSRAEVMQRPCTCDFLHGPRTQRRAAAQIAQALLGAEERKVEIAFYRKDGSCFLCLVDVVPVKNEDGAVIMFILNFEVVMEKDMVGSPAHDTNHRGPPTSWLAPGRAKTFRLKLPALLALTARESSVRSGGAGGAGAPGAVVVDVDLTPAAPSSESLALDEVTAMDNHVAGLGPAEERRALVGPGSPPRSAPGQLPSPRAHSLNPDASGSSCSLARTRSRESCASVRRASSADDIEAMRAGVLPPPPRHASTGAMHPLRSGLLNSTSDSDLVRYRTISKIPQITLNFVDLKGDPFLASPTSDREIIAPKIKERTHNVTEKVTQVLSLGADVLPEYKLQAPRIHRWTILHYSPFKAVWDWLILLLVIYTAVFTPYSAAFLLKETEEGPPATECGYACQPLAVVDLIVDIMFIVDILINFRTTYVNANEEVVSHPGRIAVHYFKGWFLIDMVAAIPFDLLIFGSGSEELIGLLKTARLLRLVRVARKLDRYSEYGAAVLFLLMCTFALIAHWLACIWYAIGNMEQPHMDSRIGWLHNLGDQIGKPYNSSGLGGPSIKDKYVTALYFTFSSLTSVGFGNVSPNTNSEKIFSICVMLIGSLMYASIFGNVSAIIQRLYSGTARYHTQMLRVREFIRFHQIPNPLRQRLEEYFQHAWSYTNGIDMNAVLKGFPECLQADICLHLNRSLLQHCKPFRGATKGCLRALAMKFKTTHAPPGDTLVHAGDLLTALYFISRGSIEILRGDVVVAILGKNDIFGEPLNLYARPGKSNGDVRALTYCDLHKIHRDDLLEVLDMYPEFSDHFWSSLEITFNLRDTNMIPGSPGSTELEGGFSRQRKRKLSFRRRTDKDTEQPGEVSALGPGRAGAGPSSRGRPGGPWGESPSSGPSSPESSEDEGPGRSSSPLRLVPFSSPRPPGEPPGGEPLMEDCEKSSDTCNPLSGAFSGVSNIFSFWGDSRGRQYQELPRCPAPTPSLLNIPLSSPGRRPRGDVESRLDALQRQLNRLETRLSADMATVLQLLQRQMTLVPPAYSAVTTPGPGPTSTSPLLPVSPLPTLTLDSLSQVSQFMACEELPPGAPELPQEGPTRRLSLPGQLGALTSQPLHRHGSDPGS

Compound	hERG blockade
Cn1c(=O)c2[nH]c(CCNC(=O)c3ccccc3)nc2n(C)c1=O	-14% (inactive)
O=C(O)CSc1ccn(Cc2ccccc2)c1	-5.01% (inactive)
O=C(O)c1ccc(SSc2ccc(C(=O)O)cn2)nc1	-6.71% (inactive)
COc1ccc(C(=O)CCN(C)C)c2ccccc12	7.02% (inactive)
CC1(C)OC2COC(c3[nH]nc4c(=O)[nH]c(=O)[nH]c34)C2O1 (stereo unspecified)	16.5% (inactive)
N=C(N)SCc1cc(Cl)cc(Cl)c1O	12.3% (inactive)
O=C(O)CCCc1ccc2ccc3ccccc3c2c1	8.7% (inactive)
CCCC1c2c(ccc3ccccc23)Oc2ccc3ccccc3c21	16.8% (inactive)
Cc1ncn(-c2ccccc2O)c1C	-3.27% (inactive)
O=C(O)C1CC2(C1)CC(C(=O)O)C2 (stereo unspecified)	-11.8% (inactive)
C[N+]1(Cc2ccc(Cl)c(Cl)c2)CCCC1c1ccc[n+](Cc2ccc(Cl)c(Cl)c2)c1 (stereo unspecified)	16.1% (inactive)
Nc1nc(Cl)cc(NCCO)n1	-8.52% (inactive)
C[n+]1cccc(C=Cc2ccc3cccc(O)c3n2)c1	48.1% (active)
CC1=CC(C2C(=NO)C=C(C)CC2(C)C)C(O)C(C)(C)C1 (stereo unspecified)	2.54% (inactive)
NCCSCc1ccccc1Cl	6.42% (inactive)
[N-]=[N+]=NC1C(O)C(CO)OC1n1cnc2c(N)ncnc21 (stereo unspecified)	-1.39% (inactive)
CC1(C)N=C(N)N=C(N)N1c1cccc(OCc2cccc(N)c2)c1	4.96% (inactive)
CC(C)=CCc1c2c(c3occ(-c4ccc(O)c(O)c4)c(=O)c3c1O)C=CC(C)(C)O2	6.29% (inactive)
COc1cc(NCCC(=O)O)c2ncccc2c1	11.9% (inactive)
CN(Cc1cc(C(C)(C)C)cc(Br)c1O)Cc1cc(C(C)(C)C)cc(Br)c1O	5.11% (inactive)
O=P(O)(O)OC1OC(CO)C(O)C(O)C1O (stereo unspecified)	-24.6% (active)
Cn1c(=O)c2[nH]c(N=NN3CCN(CCO)CC3)nc2n(C)c1=O	0.124% (inactive)

Compound	hERG blockade
Nc1nc2nc3c(nc2c(=O)[nH]1)CN(c1ccc(C(=O)O)cc1)C3=O	-6.18% (inactive)
CC(C)=NNc1ncnc2nc[nH]c12	-8.04% (inactive)
CC(C)Cn1cnc2c(SCc3ccccn3)nc(N)nc21	-2.95% (inactive)
O=C(O)c1cncc(C(=O)O)c1	3.7% (inactive)
O=C1Nc2ccccc2C1=Nc1cccc2ncccc12	-1.09% (inactive)
O=C(NCCO)c1ccc(Cl)cc1	5.8% (inactive)
Cc1ccc(S(=O)(=O)N=Nc2c(O)[nH]c3cc(O)c(C(=O)O)cc23)cc1	-2.22% (inactive)
CN1CCN(CC(=O)N2c3ccccc3Sc3cc4ccccc4cc32)CC1	52.7% (active)
CC(C)N(CC(=O)O)CC(=O)O	7.91% (inactive)
O=C(O)CCC1(C(=O)O)CCC(=O)c2ccccc21 (stereo unspecified)	6.22% (inactive)
CC(C)COC(c1ccc2c(c1)OCO2)C(C)Br (stereo unspecified)	0.642% (inactive)
O=C(O)Cc1c[nH]c2ccc(F)cc12	-3.11% (inactive)
NS(=O)(=O)c1ccc(N=Nc2ncccc2O)cc1	17.7% (inactive)
Cn1c(=O)c2c(nc(C(=N)SCC(=O)O)n2C)n(C)c1=O	13.2% (inactive)
NC(N)=NC(N)=Nc1ccccc1 (tested in a mixture with another compound)	-3.28% (inactive)
CCOc1ccc2c(ccc(C=Cc3cc(C)c4cccnc4c3O)[n+]2C)c1	37% (active)
NCCNS(=O)(=O)c1ccc(N)cc1	2.62% (inactive)
CC1=NN(C(=O)c2ccncc2)C(=O)C1N=Nc1ccc2ccccc2c1 (stereo unspecified)	21.5% (active)
COc1cc(N=Nc2cccc(S(N)(=O)=O)c2)c2ccccc2c1N	70.8% (active)
CN(C)CCCC1c2ccccc2Oc2ccc(C(F)(F)F)cc21 (stereo unspecified)	32.9% (active)
O=C=Nc1ccc(Cc2ccc(N=C=O)cc2)cc1 (tested in a mixture with another compound)	20% (active)
Cc1cccc2c1Oc1ccccc1C2NC(=O)c1ccc([N+](=O)[O-])cc1 (stereo unspecified)	32.2% (active)

Compound	hERG blockade
Nc1ncnc2c1ncn2CCCCC(=O)O	-16.5% (inactive)
COC(=O)C1C(OS(=O)(=O)O)CCC2CN3CCc4c([nH]c5ccccc45)C3CC21 (stereo unspecified)	-1.73% (inactive)
N#CC(=CNc1ccccn1)C(=O)c1ccco1	-1.1% (inactive)
O=C(O)c1ccc(OCc2ccccc2)c(Cl)c1	4.92% (inactive)
CCC(CN(C)C)C(=O)c1ccco1 (stereo unspecified)	5.17% (inactive)
NS(=O)(=O)c1ccc(N=Nc2c(O)c(C(=O)O)cc3ccccc23)cc1	22.9% (active)
OC(c1cc(-c2ccccc2)nc2c1ccc1ccccc12)C1CCCCN1 (stereo unspecified)	26.8% (active)
Clc1ccc(Cl)c(Nc2ccnc(SCc3ccccc3)n2)c1	-4.72% (inactive)
O=C(NC1(C(=O)O)CC1c1ccccc1)c1ccccc1 (stereo unspecified)	6.62% (inactive)
COc1ccc2nccc(SCC(=O)O)c2c1	-9.78% (inactive)
Cc1cc(=Nc2ccc3c(c2)c(N)cc(C)[n+]3C)nc(N)n1C	30.2% (active)
CC(CCN)(CCN)[N+](=O)[O-]	-18.2% (inactive)
Cc1ccc(N=Nc2c(O)ccc3cc(S(=O)(=O)O)ccc23)cc1	31% (active)
NC(=O)c1nnn(Cc2cc(Cl)c(C(=O)c3ccc(Cl)cc3)c(Cl)c2)c1N	17.3% (inactive)
CN(CC(=O)O)Cc1c[nH]c2ccccc12	-21% (active)
C=C(C)COc1ccc2c(c1)CCC1C2CCC2(C)C(=O)C(=NO)CC12 (stereo unspecified)	0.877% (inactive)
CC(=O)C(C)CCOC1(C)OCCC1C (stereo unspecified)	-22.8% (active)
O=c1ccc(-c2ccccc2)n[nH]1	17.2% (inactive)
CN(C)CCCN1c2ccccc2Sc2cnccc21	73.5% (active)
O=C(O)CCc1c2ccc(=O)c(O)c-2oc2c(O)c(O)ccc12	6.94% (inactive)
COc1cccc(CSCC(=O)O)c1	3.08% (inactive)
O=C(O)C(Cc1c[nH]c2ccccc12)N1C(=O)c2ccccc2C1=O (stereo unspecified)	-13.6% (inactive)

Compound	hERG blockade
O=C(O)C1CCCN1Cc1c[nH]c2ccccc12 (stereo unspecified)	-17.1% (inactive)
O=C(O)CCNCC(=O)O	2.22% (inactive)
O=C(O)CCSc1ncnc2nc[nH]c12	2.65% (inactive)
COc1ccc(Cc2ccccc2C(=O)O)c2ccccc12	-3.19% (inactive)
O=C(O)CSc1nnc2c3ccccc3c3ccccc3c2n1	-2.16% (inactive)
CN(C)Cc1ccc(-c2cc3onc(-c4ccccc4)c3c(=O)n2C)cc1	10.3% (inactive)
COc1ccc(-c2nc(N)c3ncn(C4OC(CO)C(O)C4O)c3n2)cc1 (stereo unspecified)	-8.39% (inactive)
CC(C)(C)C(=O)C(C(c1ccccc1)N1CCOCC1)N1CCOCC1 (stereo unspecified)	18.3% (inactive)
Cc1ccc(S(=O)(=O)N2CCC(C(=O)O)(c3ccccc3)CC2)cc1	-1.68% (inactive)
c1ccc(-c2cnc(-c3ccc(-c4ncc(-c5ccccc5)o4)cc3)o2)cc1	-6.76% (inactive)
O=C(O)c1ccncc1.O=C(O)c1ccncc1.[Cl][Pt]([Cl])([Cl])[Cl]	16.7% (inactive)
CC12CCC(=O)C=C1CCC1C2C(O)CC2(C)C(c3csc(-c4ccccc4)n3)CCC12 (stereo unspecified)	-6.87% (inactive)
S=C1NC(c2ccccc2)NC(c2ccccc2)S1 (stereo unspecified)	8.24% (inactive)
Cc1ncc(CSC(=N)N)n1Cc1ccccc1	-16.6% (inactive)
Nc1nc(Sc2ccc([N+](=O)[O-])c3nonc23)c2[nH]cnc2n1	23.5% (active)
CC12CCC3c4ccc(OCC(=O)O)cc4CCC3C1CCC2=O (stereo unspecified)	-7.52% (inactive)
Cc1cc(N)c2cc(NC(=O)Nc3ccc4nc(C)cc(N)c4c3)ccc2n1	1.21% (inactive)
CN(C)CCCN1CCC2(CCC(C(C)(C)C)CC2)CC1	11.2% (inactive)
CCCCSCc1nc2nc(Cl)c(Cl)nc2[nH]1	-33.6% (active)
NS(=O)(=O)c1ccc(NC(=O)Nc2cccc3ccccc23)cc1	0.23% (inactive)
O=C1c2cccc([N+](=O)[O-])c2C(=O)N1c1ncn[nH]1	24.2% (active)
Nc1nc2c(ncn2C2C=CC(CO)C2)c(=O)[nH]1 (stereo unspecified)	1.77% (inactive)

Compound	hERG blockade
Cc1cn(CCC(N)C(=O)O)c(=O)[nH]c1=O (stereo unspecified)	2.71% (inactive)
CC(=O)Nc1ccc(S(=O)(=O)N=S(C)C)cc1	14.2% (inactive)
COc1ccc2c3c([nH]c2c1)C1CC2C(CC(O)C(OC)C2C(=O)O)CN1CC3 (stereo unspecified)	5.28% (inactive)
O=C(Nc1c[nH]c(=O)[nH]c1=O)Oc1ccccc1	-11% (inactive)
Nc1ncnc2c1nc(-c1ccccc1)n2C1OC(CO)C(O)C1O (stereo unspecified)	-5.56% (inactive)
NN(CC(=O)O)CC(=O)O	0.375% (inactive)
Nc1nc(N)c(-c2cccc(C(F)(F)F)c2)c(Cc2cccc(C(F)(F)F)c2)n1	11% (inactive)
COC(NC(N)=O)C(=O)O (stereo unspecified)	6.05% (inactive)
CC(C)(C)c1c2c(c(C(C)(C)C)c3c1OCN(Cc1ccccc1)C3)OCN(Cc1ccccc1)C2	23.8% (active)
CC1NCCC(CC(=O)O)C1CC(=O)O (stereo unspecified)	-10.6% (inactive)
Cc1ccc(S(=O)(=O)NC(CO)C(=O)O)cc1 (stereo unspecified)	23.3% (active)
CCOC(=S)SCC(=O)O	0.925% (inactive)
NCCSCC(N)C(=O)O (stereo unspecified)	1.01% (inactive)
CCCC(Sc1nc(N)nc2nc[nH]c12)C(=O)O (stereo unspecified)	2.81% (inactive)
NC(CC1=CS(=O)(=O)c2ccc(Cl)cc21)C(=O)O (stereo unspecified)	0.214% (inactive)
CN(Cc1cc(Cl)cc(Cl)c1O)Cc1c(O)ccc2ccccc12	10.9% (inactive)
CCOc1ccc2nc3cc(N=Nc4ccc(N)nc4N)ccc3c(N)c2c1	19.7% (inactive)
O=C(O)c1nc2nc(Cl)c(Cl)nc2[nH]1	6.64% (inactive)
